aSyn UTR act: Activators via SNCA 5'UTR binding, MLPCN | alpha-synuclein 5'UTR reporter, activators screen | activity score, % (tested at 7.5 µM), hits read low | hit rate 7.1% among 300,000 | AID 1814, 2009; in the data active = activity score below about -60%
* marks the source's active call; other numbers are inactive results. Only a sample is shown.

Screening Cc1ccnc(NC(=O)c2ccc(Cl)s2)c1 returned aSyn UTR act -104*.
For COc1c2c(cc3oc(=O)c4c5ccc(O)cc5oc4c13)OC(C)(C)CC2 the results were aSyn UTR act -199*.
For O=C1OC(c2ccccc2)=N/C1=C\N1CCCCC1 the results were aSyn UTR act -152*.
`Cc1ccc2nc(-c3ccc(NC(=O)CSCC(=O)O)cc3)sc2c1` gave aSyn UTR act -197*.
`C/C(=N\NC(=O)c1ccccc1O)c1ccc(NC(=O)Cc2ccccc2)cc1` gave aSyn UTR act -71*.
O=c1c(O)c(-c2cccs2)oc2ccc(Cl)cc12 was read as aSyn UTR act -75*.
For Cc1cccc(OCCn2c(=O)n(C)c3ccccc32)c1 the results were aSyn UTR act -162*.
Screening Cn1c(SCc2ccc(C(=O)Nc3nccs3)cc2)nnc1-c1ccccc1 returned aSyn UTR act -103*.
CNc1ccc(/C=C2\COc3ccccc3C2=O)cc1[N+](=O)[O-] was read as aSyn UTR act -118*.
Screening Cc1cc2ncc(-c3ncc(C(F)(F)F)cc3Cl)cn2n1 returned aSyn UTR act 65.
`COc1cc2c(cc1NCc1ccccn1)oc1ccccc12` gave aSyn UTR act -154*.
O=C(Nc1ccc(OC(F)(F)F)cc1)c1cnccn1 was read as aSyn UTR act -195*.
O=C1c2ccccc2C(=O)N1CCc1c[nH]c2ccccc12 was read as aSyn UTR act -172*.
For Cc1cc(OCc2cc(C(=O)N3CCCCCC3)no2)cc(C)c1Cl the results were aSyn UTR act -132*.
Screening Fc1ccc(CSc2ccc(-c3cccs3)nn2)cc1 returned aSyn UTR act -121*.
O=c1c(-c2ccc(Cl)cc2)c[nH]n1-c1ccccc1 was read as aSyn UTR act -145*.
CCc1ccc(NC(=S)NCc2ccccc2)cc1 was read as aSyn UTR act -90*.
COc1ccc(N)cc1-n1c(C)ccc1C was read as aSyn UTR act -118*.
For O=C(Nc1cccc2ncccc12)c1ccc([N+](=O)[O-])o1 the results were aSyn UTR act -169*.
Screening COc1cc(/C=C/c2ccc3cccc(O)c3n2)ccc1O returned aSyn UTR act -67*.
Screening Cc1cc(C)nc(/N=C(\N)Nc2ccc(F)c([N+](=O)[O-])c2)n1 returned aSyn UTR act -124*.
COc1ccc(Nc2ccnc(Nc3ccc(OC)cc3)n2)cc1 was read as aSyn UTR act -120*.
For Cc1ccc2nc(NC(=O)COC(=O)c3ccncc3)sc2c1 the results were aSyn UTR act -118*.
CC1CCC(=C(C#N)c2nc(-c3cc4ccccc4oc3=O)cs2)CC1 (stereo not given) was read as aSyn UTR act -258*.
Screening FC(F)(F)c1cnc(-c2cnc(-c3cccnc3)nc2)c(Cl)c1 returned aSyn UTR act -124*.
`COC(=O)c1ccc(C2N=C(c3cccs3)CC(c3ccccc3O)N2)cc1` (stereo not given) gave aSyn UTR act -98*.
`Cc1nc(C)c(-c2ccc(SCc3ccccc3F)nn2)s1` gave aSyn UTR act -151*.
CC(Cc1ccco1)NC(=O)c1ccc(C(F)(F)F)cc1 (stereo not given) was read as aSyn UTR act -69*.
Cc1ccc(/C=C\c2nccc3c2[nH]c2ccccc23)cc1 was read as aSyn UTR act -125*.
For COc1ccc(NC(=O)N2CCCC(c3nc(-c4ccc(OC)cc4)no3)C2)cc1 (stereo not given) the results were aSyn UTR act -94*.
For O=C(CSc1nc2ncccc2[nH]1)c1ccc2c(c1)OCO2 the results were aSyn UTR act -86*.
O=C(N/N=C1\CCCc2ccccc21)c1ccccc1Cl was read as aSyn UTR act -132*.
For CCC(C)(C)n1nnnc1C(c1ccc2ncccc2c1)N1CCN(c2nc3ccccc3s2)CC1 (stereo not given) the results were aSyn UTR act 54.
For CNc1nnc(CSc2nc3ccccc3s2)s1 the results were aSyn UTR act -88*.
Cc1ccc(-c2noc(CN3CCC(C(N)=O)CC3)n2)cc1 was read as aSyn UTR act -86*.
`Cc1c(OCC(=O)NCc2cccnc2)ccc2c3c(c(=O)oc12)CCC3` gave aSyn UTR act -71*.
Screening O=C(Nc1ccc(N2CCCC2=O)cc1)c1cccc(F)c1 returned aSyn UTR act -98*.
`COc1ccc(CN2CCN(Cc3cccn3-c3ncccn3)CC2CCO)c(C)c1C` (stereo not given) gave aSyn UTR act 60.
Cc1ccc(-n2nnnc2Sc2ccc(S(=O)(=O)NCCN(C)C)cc2[N+](=O)[O-])cc1 was read as aSyn UTR act -93*.
`O=[N+]([O-])c1ccc(/C=N/N2CCCCC2)cc1` gave aSyn UTR act -128*.
`Cc1ccc(C(=O)Cn2cnc3ccccc3c2=O)cc1C` gave aSyn UTR act -155*.
For O=C(Cc1ccccc1[N+](=O)[O-])Nc1ccc2c(c1)OCCO2 the results were aSyn UTR act -100*.
`COc1ccccc1-c1nnc(SCC(=O)N2CCOCC2)o1` gave aSyn UTR act -85*.
CC1CCCCN1C(=O)CSc1nnc(-c2ccco2)o1 (stereo not given) was read as aSyn UTR act -136*.
COC(=O)C(Cc1ccc(OC(=O)c2ccccc2Cl)cc1)N1Cc2ccccc2C1=O (stereo not given) was read as aSyn UTR act -88*.
`Cn1ccsc1=NC(=O)c1ccc([N+](=O)[O-])o1` gave aSyn UTR act -161*.
For c1ccc(-n2nnnc2Oc2ccc(-c3nnco3)cc2)cc1 the results were aSyn UTR act -62*.
COc1cc(/C=N\n2nnnc2N)ccc1OCc1ccc(F)cc1 was read as aSyn UTR act -65*.
Cc1ccccc1C(=O)Oc1ccc(-c2csnn2)cc1 was read as aSyn UTR act -68*.
`O=C(Cc1ccc(Cl)cc1)N1CCc2ccccc2C1` gave aSyn UTR act -160*.
Cc1ccc(S(=O)(=O)c2cc3c(=O)n4ccccc4nc3n(CCc3ccccc3)c2=N)cc1 was read as aSyn UTR act -231*.
`Clc1ccc(-c2nsc(N3CCOCC3)n2)c(Cl)c1` gave aSyn UTR act -126*.
COc1cccc(CNc2nc3nc(C)c(Cl)c(C)n3n2)c1 was read as aSyn UTR act -95*.
`COc1cccc(-c2nc(=S)c3c(n2Cc2ccco2)CCCC3)c1` gave aSyn UTR act -89*.
Cc1cccc(NC(=O)c2cc(=O)c3ccccc3o2)c1 was read as aSyn UTR act -67*.
`Clc1ccc(-c2cn3c(n2)-c2ccccc2C3)cc1Cl` gave aSyn UTR act -67*.
`Cc1cc(NC(=O)CSc2nc3c(C)cccc3cc2C#N)no1` gave aSyn UTR act -209*.
COc1cc2c(cc1OC)CN(c1ccc(C(F)(F)F)cn1)CC2 was read as aSyn UTR act -157*.
Screening CCc1ccc(-c2nc(CCl)cs2)cc1 returned aSyn UTR act -123*.
For O=C(Nc1ccc(F)cc1F)N1CCCCCC1 the results were aSyn UTR act -86*.
Cc1nc(Nc2nc3ccccc3o2)nc2c1CCC2 was read as aSyn UTR act 71.
For CCCC[n+]1c(-c2ccc(Cl)cc2Cl)csc1Nc1ccccc1 the results were aSyn UTR act -128*.
`CC(/C=N/NC(=O)c1ccccc1C)=C\c1ccccc1` gave aSyn UTR act -136*.
For COc1ccc(/C=N/Nc2ncnc3sc(C)c(C)c23)cc1 the results were aSyn UTR act -114*.
For CCOc1cc(/C=C(/C#N)C(=O)Nc2ccc(O)cc2)cc(Br)c1O the results were aSyn UTR act 84.
Screening COc1ccc(C(=O)Nc2nc3cc4c(cc3s2)OCCO4)c(OC)c1 returned aSyn UTR act -63*.

Compound activity (PubChem)
